GLD-1 TGE inh: GLD-1-TGE RNA interaction inhibition (C. elegans); purified GLD-1 + fluorescein TGE RNA, fluorescence polarization; AID 2280; inhibition, % at 5.96 µM; 0.44% of 320,000 active;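 active means percent inhibition above a per-plate cutoff, the plate mean of test compounds plus 3 SD, cut at about 30% in these data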;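 further: 0% = DMSO wells with GLD-1 and probe and 100% = wells lacking GLD-1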
Bcl-xL primary: blocks human Bcl-xL binding to Bim BH3 peptide; Q07817; AID 2129; 0.7% of 320,000 active; GST-Bcl-xL / FITC-Bim BH3 peptide fluorescence polarization; inhibition, % at 10.9 µM;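 active means inhibition above the mean of all tested compounds plus 3 SD, cutoff set per campaign, cut at about 30% in these data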;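 further: 0% = DMSO wells and 100% = unlabeled Bim-BH3 peptide competitor; inhibitors lower millipolarization by displacing the labeled peptide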
eLon inh: E. coli protease La inhibition; inhibition, % at 7.94 µM; P0A9M0; 0.42% of 360,000 active; purified E. coli Lon protease, fluorescence polarization; AID 602123; in the data active means inhibition above about 13%, passing the limit was not always enough;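 further: 0% = enzyme with probe and DMSO and 100% = no enzyme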
MEX-5 binding: C. elegans MEX-5 TCR-2 RNA binding activity | Q9XUB2 | MEX-5/FITC-TCR2 RNA binding, fluorescence polarization; stronger effect = lower value | activity score (negative = inhibition of binding), % at 10 µM | 0.38% of 300,000 active;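 active means inhibition past about -25% in most replicates, and total fluorescence under double the plate's negative control median, limit read from the data; inconclusive means replicates evenly split on the limit, or fluorescence at least double controls; inactive means too little inhibition in most replicates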;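 further: 0% = DMSO and -100% = 5 µM competing unlabeled TCR2 RNA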
Target sequence (Q9XUB2 whole entry, looked up): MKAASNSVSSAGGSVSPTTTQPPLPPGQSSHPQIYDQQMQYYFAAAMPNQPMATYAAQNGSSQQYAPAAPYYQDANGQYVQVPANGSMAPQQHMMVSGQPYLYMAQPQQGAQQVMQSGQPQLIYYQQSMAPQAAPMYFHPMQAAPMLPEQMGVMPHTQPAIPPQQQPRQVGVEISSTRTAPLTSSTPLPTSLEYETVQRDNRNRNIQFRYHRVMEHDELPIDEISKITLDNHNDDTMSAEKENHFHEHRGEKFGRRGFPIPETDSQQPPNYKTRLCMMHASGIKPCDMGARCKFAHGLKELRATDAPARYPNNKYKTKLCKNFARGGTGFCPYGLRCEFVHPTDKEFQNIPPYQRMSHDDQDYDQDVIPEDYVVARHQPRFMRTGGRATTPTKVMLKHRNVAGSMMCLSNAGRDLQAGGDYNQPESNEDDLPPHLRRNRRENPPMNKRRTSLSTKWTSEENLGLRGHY
EBV gp42 block: EBV gp42 inhibition; Q1HVG2; Fluorescence polarization binding assay, mP read-out; inhibition, % (tested at 21.74 µM); 0.42% of 220,000 active; AID 1085; in the data active means inhibition above about 50%
Target sequence (Q1HVG2 whole entry, looked up): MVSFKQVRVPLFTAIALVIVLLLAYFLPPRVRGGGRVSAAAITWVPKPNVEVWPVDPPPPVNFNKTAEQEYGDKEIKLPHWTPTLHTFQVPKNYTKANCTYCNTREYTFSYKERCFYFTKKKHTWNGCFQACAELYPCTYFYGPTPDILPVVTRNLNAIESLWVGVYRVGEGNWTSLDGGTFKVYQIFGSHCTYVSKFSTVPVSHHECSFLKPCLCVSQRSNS
MCL1 BIM primary: inhibitors of human MCL1 binding to BIM-BH3 peptide. Q07820. GST-MCL1 / FITC-Bim-BH3 fluorescence polarization. inhibition, % at 10.9 µM. 0.68% of 320,000 active. AID 2057;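 active means inhibition above the mean inhibition of all tested compounds plus 3 SD, set per campaign, cut at about 40% in these data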;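 further: 0% = DMSO wells and 100% = unlabeled Bim-BH3 peptide control; higher means more loss of mP so more displacement of Bim peptide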
BCLXL inh confirm: Bcl-xL (human) inhibition, MCL1 counter-screen confirmation. inhibition, % at 10.9 µM. 54% of 1,700 active. shares compounds with MCL1 BIM primary. GST-Bcl-xL / FITC-Bim BH3 peptide FP binding;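 active means inhibition above a cutoff equal to the mean inhibition of all tested compounds plus 3 SD, cut at about 30% in these data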;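 further: 0% = DMSO wells and 100% = unlabeled Bim BH3 control peptide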
MCL1 inh confirm: MCL1-BIM-BH3 interaction inhibition, confirmation | shares compounds with MCL1 BIM primary | GST-MCL1 / FITC-Bim-BH3 fluorescence polarization | inhibition, % at 10.9 µM | 61% of 1,700 active;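 active means inhibition above the average of all tested compounds plus 3 SD, cut at about 40% in these data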;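 further: 0% = DMSO wells and 100% = unlabeled Bim-BH3 control peptide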
GLD-1 TGE cf: confirmation of C. elegans GLD-1 TGE RNA binding inhibitors; shares compounds with GLD-1 TGE inh; GLD-1/FL-TGE RNA fluorescence polarization, biochemical; inhibition, % at 5.96 µM; 10% of 550 active; AID 2459;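 active means average inhibition across triplicates above the hit cutoff set in the primary screen, cut at about 32% in these data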;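 further: 0% = GLD-1 with RNA probe and DMSO and 100% = wells lacking GLD-1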
* marks the source's active call; other numbers are inactive results; ? = inconclusive; · = no result given; + = active, no number; ! = not active in a repeat. The list is not random: actives were taken first. Their share in the collection is about 1.4%.

SMILES	GLD-1 TGE inh	Bcl-xL primary	eLon inh	MEX-5 binding	EBV gp42 block	MCL1 BIM primary	BCLXL inh confirm	MCL1 inh confirm	others
Cc1ccc(N2C(=O)NC(=O)/C(=C\c3ccc(N4CCOCC4)cc3)C2=O)cc1	-4	1	-37	-2	-11	2	·	·
CC(C)Cc1nnc(NC(=O)CCC(=O)N2CCC3(CC2)OCCO3)s1	5	5	-8	-3	-4	7	·	·
S=P(NC1CCCCC1)(N1CC1)N1CC1	35*	50*	2	1	5	48*	·	·	GLD-1 TGE cf=1
CCOC(=O)c1cncn1[C@@H](C)c1ccccc1	7	-1	1	·	·	-9	·	·
C[n+]1c2ccccc2nc2ccc(NCCO)cc21	34*	73*	45	-21	·	82*	78*	84*	GLD-1 TGE cf=14
CCCC(=O)NC(Oc1ccccc1Cl)C(Cl)(Cl)Cl (stereo not given)	-4	5	-2	3	-20	3	·	·
CCOC(=O)[C@]1(C#N)[C@@H]2C=CC(C(C)=O)=CN2[C@@H](C(N)=O)[C@@H]1c1ccsc1	54*	88*	-9	-53*	71*	96*	108*	145*
O=c1[nH]c(=O)n(-c2cccc(F)c2)c(O)c1/C=C1\C=Nc2ccccc21	-19	160*	-124	?	·	199*	154*	177*
CCOc1cc(C2C(C#N)=C(N)Oc3c2c(=O)oc2ccccc32)ccc1OC(=O)c1cccs1 (stereo not given)	-2	5	-5	3	-11	4	·	·
O=C1NC(=O)N(c2cccc(Cl)c2)C(=O)/C1=C\c1ccc(Sc2nc3ccccc3[nH]2)o1	20	91*	-26	3	-21	181*	25	41*
CN(C)C1C(=O)C(C(N)=O)=C(O)C2(O)C(=O)C3=C(O)c4c(O)cccc4C(C)(O)C3C(O)C12 (stereo not given)	44*	51*	3	-20	·	105*	33*	84*	GLD-1 TGE cf=0
CC[N+](CC)(CC)CC	3	11	0	0	6	50*	13	2
Cn1cc(/C=C2\C(=O)NC(=O)N(c3ccccc3)C2=O)c2ccccc21	-10	151*	-85	-82*	·	182*	60*	64*
CN(C)C(Cc1ccccc1)C(=O)c1cccs1 (stereo not given)	·	·	·	·	-18	·	·	·
COCCNC(=O)Cn1cc(/C=C2\C(=O)NC(=O)N(c3cccc(C)c3C)C2=O)c2ccccc21	-9	-6	-128	?	·	-12	·	·
CN1C(=O)C2C[C@@]3(Br)c4ccccc4N(OOSc4ccccc4)[C@H]3N2C(=O)[C@@H]1Cc1ccccc1 (stereo not given in full)	32*	1	-3	1	·	-1	·	·	GLD-1 TGE cf=3
OC[C@@H](O)CCl	0	2	·	1	·	6	·	·
O=C1NC(=S)N(c2ccc(F)cc2)C(=O)/C1=C/c1ccco1	1	79*	·	-94*	·	68*	73*	62*
C=CCN1CCc2cccc3c2[C@H]1Cc1ccc(O)c(O)c1-3	1	23	-7	-4	·	43*	33*	67*
CC[C@@H](CO)NC(=O)[C@@H]1C=C2c3cccc4c3c(cn4C)C[C@H]2N(C)C1	112*	143*	38	-31*	53*!	171*	29	42*	GLD-1 TGE cf=18
O=c1[nH]c2ccccc2n1CCCN1CCC(n2c(=O)[nH]c3cc(Cl)ccc32)CC1	29	37*	-7	1	-7	54*	10	6
O=[N+]([O-])c1cc(S(=O)(=O)c2ccc(O)c([N+](=O)[O-])c2)ccc1O	-3	15	-7	-36*	-3	47*	24	72*
CCCN1CCc2cccc3c2[C@H]1Cc1ccc(O)c(O)c1-3	15	32*	12	-84*	·	46*	54*	85*
OC(c1cccc(Cl)c1)(c1cccc(Cl)c1)C1CN2CCC1CC2 (stereo not given)	-4	-1	-2	-4	-9	1	·	·
COC(=O)C1=C(c2cccc(OCc3ccccc3)c2)C[C@@H]2CC[C@H]1N2C(=O)NCc1cccc(C(F)(F)F)c1	-2	1	0	·	·	5	·	·
SMILES	GLD-1 TGE inh	Bcl-xL primary	eLon inh	MEX-5 binding	EBV gp42 block	MCL1 BIM primary	BCLXL inh confirm	MCL1 inh confirm	others
O=c1[nH]c(=O)n(C2CCCCC2)c(O)c1C=Nc1ccc(N2CCOCC2)cc1	3	4	-2	0	-1	2	·	·
CCOC(=O)[C@]12Cc3cc(C)ccc3[C@H]1N(C(C)C)C(=O)c1ccccc12	·	·	-4	·	·	·	·	·
NCCc1cc(O)c(O)cc1O	·	·	2	·	·	·	·	·
CCN(CC)C(=O)N[C@H]1C[C@@H]2c3cccc4[nH]cc(c34)C[C@H]2N(C)C1	19	23	33	1	-1	28	·	·
COc1ccc(OC)c(N2C(=O)/C(=C/c3ccco3)C(=O)NC2=S)c1	10	80*	·	-2	·	87*	71*	78*
CN(C)c1ccc(/C=C/C=C/c2sc3ccccc3[n+]2C)cc1	-12	-10	-21	-7	-14	-5	·	·
CCOc1cccc(OCC)c2c(C)[n+](CC3CCCO3)c(C)c1-2 (stereo not given)	32*	53*	30	-2	9	62*	17	17
O=C1NC(=O)N(Cc2ccc(F)cc2)C(=O)/C1=C\c1ccc([N+](=O)[O-])s1	-8	22	-158	-11	-2	40*	17	44*
COc1ccc(/C=C2/C(=O)NC(=O)N(c3ccccc3)C2=O)cc1CN1C(=O)c2ccccc2C1=O	-4	-5	-4	-5	-4	-11	·	·
O=C(CCNC(=O)N1C[C@H]2C[C@@H](C1)c1cccc(=O)n1C2)Nc1ccc(F)cc1	1	3	-1	1	·	0	·	·
Cc1cc(/C=C2/C(=O)NC(=O)N(c3ccc(Br)cc3)C2=O)c(C)n1C	-7	8	-35	-11	20	6	·	·
CC(=O)c1ccc2c(c1)C1C(Cl)C(Sc3ccccc3[N+](=O)[O-])CC1C(C(=O)O)N2 (stereo not given)	8	28	22*	·	26	64*	19	38
CN1CCN(c2ccc3c(c2)S(=O)(=O)c2ccccc2C3=O)CC1	8	74*	-13	-2	·	85*	63*	84*
COc1cc(C2NCc3ccccc3-n3cccc32)ccc1O (stereo not given)	0	2	-8	0	-13	7	·	·

High-throughput results (PubChem BioAssay)
